Screens deposited in PubChem BioAssay by National Center for Advancing Translational Sciences (NCATS).
Rows were chosen to be rich in hits. Some 7.2% of all compounds tested hit in one or more screens of this group.
HCV inhibitor: inhibitors of hepatitis C virus infection | Huh7.5.1 HCVcc-Cre infection, luciferase reporter, 44 h | Potency, µM (series often up to 41.8 µM), without a hit: top-dose activity change, negative = inhibition, actives largely listed as inhibitors | actives 3.4% (n = 340,000) | AID 651820; note: % is set by controls: 0 for no effect and ±100 for the full control effect
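HCVcc-Cre virus at an moi near 0.5 was added right after compound to cells cultured 4 h from seeding (1,000 cells/well). Luciferase activity was determined 44 h later, 15 min after substrate addition at RT.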
MARV entry inh: Marburg virus entry inhibition. Potency, µM (doses to about 37.8 µM), inactives show at the highest dose activity change, negative = inhibition, usual class: inhibitors. Marburg virus pseudotyped entry inhibition, cell reporter. AID 540276. actives 1.8% (n = 300,000); calls by dose curve; tested in HEK293 cells; note: % is set by controls: 0 for no effect and ±100 for the full control effect
FMDV inh: foot and mouth disease virus antiviral activity | FMDV antiviral cell-based qHTS | Potency, µM (doses to about 57.9 µM), without a hit: top-dose activity change, negative = inhibition, most hits filed as inhibitors | actives 1.2% (n = 410,000); calls by dose curve; tested in HEK293T cells; note: read-out not given here; % is set by controls: 0 for no effect and ±100 for the full control effect; nearly all actives have a fitted effect of over 45% in size
RE007 growth inh: less growth of the S. pombe RE007 Vpr strain; S. pombe RE007 Vpr strain, BacTiter-Glo ATP luminescence, 24 h; Potency, µM (highest dose often 92.2 µM), without a hit: at the top dose activity change, negative = less growth, hits mostly inhibitors; actives 0.21% (n = 360,000); AID 651644; active = well fitted falling curve with a large enough effect; inconclusive = small, poorly fitted or top-dose-only effect; inactive = no such curve, though single readings can be large or run the other way; note: % is set by controls: 0 for no effect and ±100 for the full control effect; nearly all actives have a fitted effect of over 50% in size
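Fission yeast RE007 carrying one integrated HIV-1 vpr copy, seeded at OD 0.01 in PMG+AL medium with 23 nL pinned compound. Grown 24 h at 30 degrees; viability read by BacTiter-Glo luminescence after 5 min.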
Sm TGR block: inhibitors of Schistosoma mansoni thioredoxin glutathione reductase; purified TGR, DTNB reduction, TNB absorbance 405 nm; Potency, µM (highest dose often 114 µM), without a hit: at the highest dose activity change, negative = inhibition, actives largely listed as inhibitors; actives 3% (n = 360,000); AID 485364; note: % is set by controls: 0 for no effect and ±100 for the full control effect; nearly all actives have a fitted effect of over 60% in size
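Kinetic colorimetric format: TGR-catalysed, NADPH-driven DTNB reduction monitored via TNB absorbance. Enzyme dispensed at 20 nM; compound exposure 15 min at room temperature before reaction start.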
LASV entry inh: blocks Lassa virus binding to or entry into cells | Lassa virus pseudotype entry inhibition, cell reporter | actives 1.2% (n = 300,000) | Potency, µM (top dose mostly 37.9 µM), for the others: at the highest dose activity change, negative = inhibition, hits mostly inhibitors | AID 540256; calls by dose curve; tested in HEK293 cells; note: % is set by controls: 0 for no effect and ±100 for the full control effect; nearly all actives have a fitted effect of over 50% in size
HCV inh confirm: HCV inhibition, cherry-pick confirmation; shares compounds with HCV inhibitor; AID 720575; actives 78% (n = 640); Potency, µM (highest dose often 41.8 µM), without a hit: at the top dose activity, negative = inhibition, most hits filed as inhibitors; HCVcc-Cre infectious virus cell assay, luciferase, inhibition; note: nearly all actives have a fitted effect of over 80% in size
HCV cytotox: host cell cytotoxicity counter-screen for HCV inhibitors; Potency, µM (doses to about 41.8 µM), for inactives: top-dose activity change, negative = cytotoxicity, hits mostly inhibitors; actives 22% (n = 640); HCV host cell line cytotoxicity counterscreen; shares compounds with HCV inhibitor; AID 720576;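 note: 44 h compound exposure; % is set by controls: 0 for no effect and ±100 for the full control effect; nearly all actives have a fitted effect of over 55% in size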
Numbers without * were called inactive; ? = inconclusive; . = no result given; [ ] = another dose, or the depositor's remark. Unless noted, calls come from the whole dose curve; as a rule, active = well fitted curve in the direction sought with a large enough effect; inconclusive = small, poorly fitted or top-dose-only effect, or another doubt; inactive = no such curve, though single readings can be large; an effect the other way counts as inactive or inconclusive. Potency is the fitted concentration of half-maximal effect.

SMILES	HCV inhibitor	MARV entry inh	FMDV inh	RE007 growth inh	Sm TGR block	LASV entry inh	HCV inh confirm	HCV cytotox
O=[N+]([O-])c1cccc2ccc(/C=C/c3ccc(F)cc3)nc12	1µM*	1%	41%	-21%	5%	16%	3.1µM*	-21%
O=C(Nc1cc(C(F)(F)F)ccc1N1CCCCC1)c1ccc(Br)o1	5µM*	-26%	16%	-5%	2%	-17%	14µM*	8%
CNc1nc(N2CCc3ccccc32)ncc1F	3.2µM*	25%	.	-8%	5%	?	20µM*	?
Cc1ccc(C(=O)c2oc3ccccc3c2NC(=O)c2cc(=O)c3ccccc3o2)cc1	.	30%[46.1 µM]	-6%	.	0%	3%[46.1 µM]	.	.
C[C@H]1[C@@H](C(=O)N2CCCC2)CC(=O)C(=NOCc2ccccc2)C[C@H]1c1ccccc1	.	0%[14.2 µM]	.	.	.	?	.	.
CCOC(=O)CCN1C(=O)[C@H]2[C@H]3[C@H](O)[C@H](O)C/C(=N/NC(=O)OCc4ccccc4)[C@@H]3CC[C@@H]2C1=O	.	29%[14.2 µM]	.	.	.	.	.	.
COC(=O)c1cc(=O)n(Cc2cccs2)c(=Nc2ccccc2)s1	?	.	?	26%	8%	.	.	.
COc1ccc(CC(=O)Nc2cccc(-c3nnc(-c4ccc(C)cc4)o3)c2)cc1OC	3.2µM*	9.2µM*	4µM*	5%	4%	?	6.3µM*	-27%
CCCn1c(N)c(C(=O)COc2ccc(Br)cc2F)c(=O)n(C)c1=O	?	.	?	0%	-2%	.	22µM*	-21%
Cc1cc(/C=C2\SC(=S)N(C)C2=O)c(C)n1-c1cccc(O)c1	4.5µM*	.	1.3µM*	12%	-19%	.	25µM*	25µM*
Cc1ccc(N=Nc2cc(C)ccc2N)cc1	3.2µM*	.	-58%	-26%	0%	.	3.1µM*	?
CN1CCN(C2=C(NS(=O)(=O)c3ccccc3)C(=O)c3ccccc3C2=O)CC1	-16%	.	-3%	-8%	?	.	.	.
O=C(NCC1CCCO1)c1cc2c([nH]c3ccccc32)c(-c2cccc(Br)c2)n1 (stereo unspecified)	2µM*	.	?	1%	10%	.	14µM*	37%
COc1cccc(NC(=O)c2cnc(SCC(=O)NCc3ccc4c(c3)OCO4)n(C)c2=O)c1	-6%	21%	?	13%	-18%	-11%	.	.
C[C@H]1Cc2c(COc3ccccc3)nc3c(c2CO1)CN(C(=O)c1cc(I)ccc1F)CC3	.	-26%[14.2 µM]	.	.	.	.	.	.
Cn1c(=O)c2c(nc(SCC(=O)NCc3ccc4c(c3)OCO4)n2Cc2ccc(Cl)cc2)n(C)c1=O	2.5µM*	11%	-5%	-3%	-23%	1%	3.5µM*	20%
COc1cc(NC(=O)c2cc3c(=O)oc4ccc(C)cc4c3s2)cc(OC)c1OC	.	29%[46.1 µM]	-12%	.	5%	8%[46.1 µM]	.	.
Cc1ccc(-c2onc(C)c2C)cc1S(=O)(=O)NCc1ccc(N(C)C)cc1	.	.	6%	.	2%	-34%[46.1 µM]	.	.
C/C(=N\NC(N)=S)C1=CCC2C3CC[C@H]4CC(O)CC[C@]4(C)C3CC[C@]12C (stereo partly specified)	?	.	?	8%	-2%	.	7.9µM*	0%
COc1cc(C)ccc1N(CCCN1C(=O)c2cccc3cccc(c23)C1=O)C(=O)c1cccs1	5.6µM*	?	?	8%	-4%	?	13µM*	36%
Cc1ccc(C)c(NS(=O)(=O)c2c(C)ccc3nsnc23)c1	12%	?	3%	11%	0%	15%	.	.
CCOc1ccccc1CNC(=O)c1ccc(Sc2ccc(Cl)cc2)c(NC(C)=O)c1	?	-22%	-14%	.	-1%	-1%	13µM*	18%
CCCCn1c(SCC(N)=O)nc2ccc(N3CCOCC3)cc2c1=O	-9%	5%	1%	9%	-24%	-5%	.	.
COc1cc([C@@H]2C(C#N)=C(N)Oc3cc(C)n(CCc4ccccc4)c(=O)c32)cc2c1OCO2	.	-22%	.	.	.	.	.	.
Cn1ccc(C(=O)NCC2CCC3(CCN(Cc4cc(F)cc(F)c4)CC3)O2)n1 (stereo unspecified)	.	.	-1%	.	.	.	.	.
SMILES	HCV inhibitor	MARV entry inh	FMDV inh	RE007 growth inh	Sm TGR block	LASV entry inh	HCV inh confirm	HCV cytotox
O=C(COc1ccc(S(=O)(=O)N2CCOCC2)cc1)NCCCn1ccnc1	10%	3%[46.1 µM]	-17%	-7%	9%	?	.	.
O=C(Nc1ncc(Cc2ccc(SC(F)F)cc2)s1)c1ccccc1	?	-4%	-17%	20%	-2%	?	14µM*	28µM*
O=C(NCCOc1ccc(Cl)cc1)C1CC(=O)N(c2ccc3c(c2)OCCO3)C1 (stereo unspecified)	?	.	-3%	7%	5%	.	.	.
COc1ccc2nc(C)c3cc(C)oc3c2c1	8.9µM*	2%	-24%	-21%	-10%	0%	22µM*	32%
Cc1ccc(NC(=O)c2oc3ccc(S(=O)(=O)N4CCOCC4)cc3c2C)c(C)c1	-3%	-8%[46.1 µM]	-6%	-6%	-35%	?	.	.
O=C(CCl)Nc1cc2[nH]c(=O)[nH]c2cc1Br	6.3µM*	?	?	-5%	?	?	16µM*	?
CCc1c(C)nc2ncnn2c1NCCc1ccc(Cl)cc1	?	?	14µM*	17%	0%	?	7µM*	?
CC(=O)Nc1ccccc1C	38%	.	-19%	0%	-2%	.	.	.
CC(C)c1ccccc1NC(=O)Cn1c(-c2ccccc2Cl)nc2ccccc21	2.5µM*	4%	-22%	-14%	-1%	-1%	?	10%
Cc1ccc(CNC(=O)Cn2c(=O)n(Cc3ccccc3)c(=O)c3c2c2cc(C)ccc2n3C)cc1	.	.	-9%	.	1%	8%[46.1 µM]	.	.
CCOc1cc(CNC(C)(C)C)ccc1OCC(=O)Nc1cccc(C(F)(F)F)c1	?	?	-13%	-17%	5%	-9%[46.1 µM]	3.1µM*	17%
Cc1ccccc1N1C(=O)C2C3CC(=O)C(c4ccccc43)C2C1=O (stereo unspecified)	-1%	1%	2%	10%	-12%	16%	.	.
CCN1CCN(S(=O)(=O)c2cc(OCC(=O)NC3CCCCC3)c(C)cc2Cl)CC1	7.1µM*	?	?	2%	38%	-26%	4µM*	7µM*
COc1ccc(Cl)cc1NC(=O)C(OC)c1ccccc1 (stereo unspecified)	6.3µM*	?	-11%	6%	.	-25%	20µM*	26%
Nc1nc(F)nc2c1ncn2[C@@H]1O[C@H](CO)[C@@H](O)[C@H]1O	0.79µM*	.	?	-5%[18.4 µM]	.	.	2µM*	6.3µM*
